Here are results for 40 compounds from PubChem BioAssay (EPA / NIEHS).

The source made the active and inactive calls. Rule for the calls: active = hit-call score of the fitted dose curve at least 0.9, where 1 is the maximum; inactive = score below 0.9.

A short description of the first assay: ATG_GATA_CIS: Attagene CIS-FACTORIAL HepG2 Assay for human GATA Binding Protein (AID 2282944). Particulars: HepG2 GATA cis-element reporter, Attagene multiplex mRNA; actives raise or lower the signal. The gist of the method: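 Transfected cis-reporter HepG2 cells were treated with chemicals for 24 hours. Total RNA was then converted to cDNA, amplified with reporter-specific primers and analysed by fluorescent capillary electrophoresis, using DMSO-treated wells as baseline.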
As for `CC(C)=CCC[C@H](C)CCO`, the call was inactive.

On to `CCCCC/C=C\C/C=C\CCCCCCCC(=O)OC`, for which the result was inactive.

For the compound `S=C(NC1CCCCC1)NC1CCCCC1`, the compound was classed as inactive.

With `Cc1cccc(OCCOc2cccc(C)c2)c1`, the compound was classed as inactive.

`O=S(=O)(Oc1ccc(Cl)cc1Cl)c1ccccc1`: the compound was classed as inactive.

Turning to `CC(C)CCCC(C)CC=O` (centres undefined), the call was inactive.

`CC(C)(C)C(=O)CCc1ccc(Cl)cc1`: the result was inactive.

In the case of `O=CN1CCCCC1`, the compound was classed as inactive.

For `N#[N+]c1ccc2c(S(=O)(=O)[O-])cccc2c1O`, the compound was called inactive.

`Cc1cc(=O)n(-c2ccccc2)n1C`: the call was inactive.

As to `N[C@H]1C(O)O[C@H](CO)[C@H](O)[C@@H]1O` (some centres undefined), the call was inactive.

`O=C(c1ccccc1)c1ccc(O)c(O)c1O`: the call was inactive.

Regarding `Cc1cccc(C(=O)O)c1`, the call was inactive.

On to `COC(=O)c1c(C)cc(O)c(C)c1O`, for which the outcome was inactive.

Turning to `Cc1cc(C)c(C)c(O)c1`, the outcome was inactive.

Take `O=S1(=O)OC(c2ccc(O)cc2)(c2ccc(O)cc2)c2ccccc21`: the call was inactive.

With `CCN(Cc1cccc(S(=O)(=O)O)c1)c1ccc(C(=C2C=CC(=[N+](CC)Cc3cccc(S(=O)(=O)[O-])c3)C=C2)c2ccccc2)cc1`, the call was inactive.

On to `O=C(Nc1ccccc1)c1ccccc1O`, for which the compound was called inactive.

Turning to `CC(=O)NS(=O)(=O)c1ccc(N)cc1`, the call was inactive.

As for `CCO[Si](CCCN=C=O)(OCC)OCC`, the compound was called inactive.

Regarding `CCCCCCCCCCc1ccccc1`, the call was inactive.

As to `CC(=O)OCCC1CCCCC1`, the call was inactive.

As to `O=C1CCCC(=O)O1`, the result was inactive.

In the case of `CCCCC(CC)CCC(CC(C)C)OS(=O)(=O)O` (centres undefined), the compound was called inactive.

Turning to `CC(CC=O)c1ccccc1` (centres undefined), the call was inactive.

Turning to `CC1=CC[C@H]2C[C@@H]1C2(C)C`, the call was inactive.

For the compound `C(=CC=Nc1ccccc1)C=CNc1ccccc1`, the call was inactive.

As to `C#CC1(O)CC[C@H]2[C@@H]3CCC4=CCCC[C@@H]4[C@H]3CC[C@@]21C` (some centres undefined), the compound was classed as inactive.

`COc1cc(NC(=O)CC(C)=O)c(OC)cc1Cl`: the compound was called inactive.

Turning to `CNC(=S)N(C)C`, the call was inactive.

As for `COc1ccc(-c2coc3cc(O)ccc3c2=O)cc1`, the call was inactive.

For the compound `O=c1n(CCO)c(=O)n(CCO)c(=O)n1CCO`, the outcome was inactive.

Consider `CC(=O)C=CC1C(C)=CCC(C)C1(C)C` (centres undefined), for which the compound was called inactive.

In the case of `C=C(C)[C@H]1CC=C(C)CC1`, the outcome was inactive.

The next assay can be described thus: ATG_GLI_CIS: Attagene CIS-FACTORIAL HepG2 Assay for human Zinc Finger Protein GLI1 (AID 2282945). As to conditions: HepG2, Attagene cis-factorial reporter mRNA, GLI element; actives raise or lower the signal. The gist of the method:
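Transiently transfected HepG2 cells report endogenous transcription factor activity via cis-element-driven reporter units. After 24 h compound exposure, reporter mRNA was measured by RT-PCR with capillary electrophoresis; bidirectional fitting against DMSO baseline.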
On to `CC(C)=CCC[C@H](C)CCO`, for which the call was inactive.

On to `CCCCC/C=C\C/C=C\CCCCCCCC(=O)OC`, for which the AC50 is 162 µM (active).

Consider `S=C(NC1CCCCC1)NC1CCCCC1`, for which the compound was classed as inactive.

As to `Cc1cccc(OCCOc2cccc(C)c2)c1`, the result was inactive.

Take `O=S(=O)(Oc1ccc(Cl)cc1Cl)c1ccccc1`: the compound was called inactive.

In the case of `CC(C)CCCC(C)CC=O` (centres undefined), the compound was called inactive.

For `CC(C)(C)C(=O)CCc1ccc(Cl)cc1`, the compound was classed as inactive.

Regarding `O=CN1CCCCC1`, the call was inactive.

With `O=Cc1ccc(CO)o1`, the compound was classed as inactive.

Consider `CO[Si](CCC1CCC2OC2C1)(OC)OC` (centres undefined), for which the outcome was inactive.

On to `N#[N+]c1ccc2c(S(=O)(=O)[O-])cccc2c1O`, for which the compound was called inactive.

As to `Cc1cc(=O)n(-c2ccccc2)n1C`, the compound was called inactive.

`N[C@H]1C(O)O[C@H](CO)[C@H](O)[C@@H]1O` (some centres undefined): the call was inactive.

With `O=C(c1ccccc1)c1ccc(O)c(O)c1O`, the compound was called inactive.

Consider `Cc1cccc(C(=O)O)c1`, for which the call was inactive.

Take `COC(=O)c1c(C)cc(O)c(C)c1O`: the call was inactive.

For the compound `Cc1cc(C)c(C)c(O)c1`, the call was inactive.

As to `O=S1(=O)OC(c2ccc(O)cc2)(c2ccc(O)cc2)c2ccccc21`, the result was inactive.

Take `CCN(Cc1cccc(S(=O)(=O)O)c1)c1ccc(C(=C2C=CC(=[N+](CC)Cc3cccc(S(=O)(=O)[O-])c3)C=C2)c2ccccc2)cc1`: the compound was called inactive.

Consider `O=C(Nc1ccccc1)c1ccccc1O`, for which the outcome was inactive.

Regarding `CC(=O)NS(=O)(=O)c1ccc(N)cc1`, the call was inactive.

On to `CCO[Si](CCCN=C=O)(OCC)OCC`, for which the outcome was inactive.

For `C=C(C)CCO`, the result was inactive.

In the case of `CCCCCCCCCCc1ccccc1`, the result was inactive.

`CCCCCCC(O)CO` (centres undefined): the outcome was inactive.

As for `CCOC(=O)[C@H](C)O`, the compound was called inactive.

Turning to `CC(=O)OCCC1CCCCC1`, the compound was classed as inactive.

As for `O=C1CCCC(=O)O1`, the outcome was inactive.

As for `CCCCC(CC)CCC(CC(C)C)OS(=O)(=O)O` (centres undefined), the compound was called inactive.

Turning to `CC(CC=O)c1ccccc1` (centres undefined), the outcome was inactive.

`CC1=CC[C@H]2C[C@@H]1C2(C)C`: the compound was called inactive.

Take `O=C1c2cccc(O)c2C(=O)c2c(O)cc(CO)cc21`: the compound was called inactive.

`C(=CC=Nc1ccccc1)C=CNc1ccccc1`: the compound was classed as inactive.

Take `C#CC1(O)CC[C@H]2[C@@H]3CCC4=CCCC[C@@H]4[C@H]3CC[C@@]21C` (some centres undefined): the outcome was inactive.

For `COc1cc(NC(=O)CC(C)=O)c(OC)cc1Cl`, the call was inactive.

In the case of `CNC(=S)N(C)C`, the call was inactive.

For `COc1ccc(-c2coc3cc(O)ccc3c2=O)cc1`, the result was inactive.

For `O=c1n(CCO)c(=O)n(CCO)c(=O)n1CCO`, the result was inactive.

Take `CC(=O)C=CC1C(C)=CCC(C)C1(C)C` (centres undefined): the compound was classed as inactive.

On to `C=C(C)[C@H]1CC=C(C)CC1`, for which the call was inactive.

In general, AC50 refers to the concentration at which the activity in the assay is half-maximal.
